# Article PMC4336329 (PLoS ONE, 2015)
# Out of some 310,000 compounds screened, about 14,000 (4.5%) showed an effect of 50% or more. The effect is printed as a negative number. The list comes from a sample in which strong results are over-represented; it also holds similar structures and randomly drawn compounds.
# Target: human ether-à-go-go-related gene (hERG) potassium channel (human, UniProt Q12809)
# Assay: primary screen, population patch clamp on CHO cells stably expressing hERG; higher = less effect of the substance
# 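Further: peak tail current of the secondary pulse compared with the same well before compound.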
# Sequence of human ether-à-go-go-related gene (hERG) potassium channel (Q12809 whole entry, looked up): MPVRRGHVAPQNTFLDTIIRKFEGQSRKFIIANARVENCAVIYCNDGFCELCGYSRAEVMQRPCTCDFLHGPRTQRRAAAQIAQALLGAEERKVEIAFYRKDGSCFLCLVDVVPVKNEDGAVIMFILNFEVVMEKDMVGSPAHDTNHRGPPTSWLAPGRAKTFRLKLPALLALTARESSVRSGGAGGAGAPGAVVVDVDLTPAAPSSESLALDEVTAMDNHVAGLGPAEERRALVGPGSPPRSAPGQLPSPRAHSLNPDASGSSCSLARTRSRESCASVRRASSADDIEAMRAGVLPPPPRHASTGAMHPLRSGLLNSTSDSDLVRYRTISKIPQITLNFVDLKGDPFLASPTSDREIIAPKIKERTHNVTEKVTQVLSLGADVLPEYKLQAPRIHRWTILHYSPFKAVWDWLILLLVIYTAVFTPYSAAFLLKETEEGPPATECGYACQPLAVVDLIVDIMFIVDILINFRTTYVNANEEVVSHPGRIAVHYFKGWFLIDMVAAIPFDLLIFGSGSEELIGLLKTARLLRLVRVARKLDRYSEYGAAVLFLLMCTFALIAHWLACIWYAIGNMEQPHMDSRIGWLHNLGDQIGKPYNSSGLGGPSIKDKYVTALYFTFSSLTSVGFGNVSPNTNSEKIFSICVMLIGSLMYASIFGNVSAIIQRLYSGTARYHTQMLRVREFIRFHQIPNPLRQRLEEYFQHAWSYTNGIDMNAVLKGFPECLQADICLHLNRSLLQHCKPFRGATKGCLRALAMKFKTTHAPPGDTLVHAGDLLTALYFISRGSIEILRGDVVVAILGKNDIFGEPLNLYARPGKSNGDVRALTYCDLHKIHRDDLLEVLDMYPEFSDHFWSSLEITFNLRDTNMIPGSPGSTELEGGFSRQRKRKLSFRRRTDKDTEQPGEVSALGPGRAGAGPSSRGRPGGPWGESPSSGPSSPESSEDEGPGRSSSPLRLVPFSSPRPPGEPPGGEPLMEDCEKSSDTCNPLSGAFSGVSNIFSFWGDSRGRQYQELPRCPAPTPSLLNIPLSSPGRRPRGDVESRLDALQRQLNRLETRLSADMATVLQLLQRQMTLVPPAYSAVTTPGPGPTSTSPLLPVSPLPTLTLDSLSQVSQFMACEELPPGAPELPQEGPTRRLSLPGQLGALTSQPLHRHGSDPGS
row,SMILES,"hERG current change (%, negative = inhibition) at 10uM [%]"
1,O=C(NC(=S)N1CCCC1)c1cccc([N+](=O)[O-])c1,19.9
2,COc1ccc2[nH]cc(CCNC(=O)C3CC(=O)N(c4ccc(Cl)cc4)C3)c2c1 (stereo not shown),-10.4
3,C=CCc1cccc(CNc2nc3ccccc3n2CCN2CCOCC2)c1O,-6.61
4,COc1ccc(NC(=O)CC(c2ccc(F)cc2)c2ccc(OC(C)C)cc2)cc1 (stereo not shown),3.91
5,Brc1nnc2n1-c1ccccc1Sc1ccccc1-2,-71.8
6,O=C(COc1ccc2ccccc2c1)NNC(=O)c1ccc([N+](=O)[O-])cc1,-1.08
7,CC(C)(C)N/N=C/c1cc(Cl)cc([N+](=O)[O-])c1O.Cl,-10.9
8,O=C(OCC(=O)N1CCN(C(=O)c2ccco2)CC1)c1cn(-c2ccccc2)nc1-c1ccccc1,-67
9,CS(=O)(=O)N(CC(=O)NCc1ccc2c(c1)OCO2)c1ccccc1,6.97
10,Cn1c(=O)c2c(nc(N3CCc4ccccc4C3)n2C)n(C)c1=O,7.62
11,COc1ccc(NC(=O)CSc2nnc(CNC(=O)c3ccco3)o2)cc1,11.8
12,Cc1cc(OCC(=O)Nc2cccnc2)c2c(C)cc(=O)oc2c1,4.24
13,O=C(N/N=C\c1ccc(Br)cc1)c1ccc(Cn2cccn2)o1,-34.1
14,COc1ccccc1/C=C1\C(=O)Nc2ccccc21,2.99
15,NS(=O)(=O)c1ccc(NCc2ccccc2OCc2ccccc2F)cc1,-2.39
16,Cc1ccc(S(=O)(=O)NCCC(c2ccccc2)c2ccco2)cc1 (stereo not shown),0.23
17,O=C(N/N=C/c1cccc([N+](=O)[O-])c1)C1COc2ccccc2O1 (stereo not shown),-29.1
18,O=C(OCc1cc(-c2ccccc2)no1)c1ccc2ccccc2n1,12.2
19,CC(CC(=O)Nc1ccc(S(=O)(=O)Nc2ncccn2)cc1)c1ccccc1 (stereo not shown),6.78
20,Cc1nn(CC(=O)N2CCN(C34CC5CC(CC(C5)C3)C4)CC2)c(C)c1[N+](=O)[O-],-1.7
21,CCOc1ccc(S(=O)(=O)N2CCC(C(=O)N3CCN(c4ccccc4)CC3)CC2)cc1,-18
22,COc1ccccc1CNC(=O)c1cnccn1,0.0654

row,SMILES,"hERG current change (%, negative = inhibition) at 10uM [%]"
1,CC1CCN(c2nc3ccc(C(=O)NCCCN4CCCCC4C)cc3s2)CC1 (stereo not shown),-59
2,COCCNC(=S)N1CCC(C(=O)c2ccc3c(c2)OCCO3)CC1,32.7
3,CN1CCC(NC(=O)NC2CCCCC2)CC1,11.9
4,COc1cc(/C=C/c2cc[n+](C)cc2)ccc1OCC(=O)Nc1ccc(Cl)c(Cl)c1.[I-],-5.84
5,CCOC(=O)C1(Cc2ccc(Cl)cc2)CCN(C(=O)c2ccoc2)CC1,-49.4
6,O=C(c1ccc(C(F)(F)F)cc1)C1CCCN(Cc2ccc(CO)o2)C1 (stereo not shown),-24.6
7,COc1ccc(S(=O)(=O)N2CCOCC2)cc1NC(=O)CSc1ccccc1,-53.9
8,Cn1nc(C(=O)N2CCCC2)c2ccccc2c1=O,23
9,Cc1cc(C(c2nnnn2Cc2ccccc2)N2CCOCC2)c(C)n1-c1ccc2c(c1)OCO2 (stereo not shown),-32.1
10,COc1cccc(N2CCN(Cc3nc(N)nc(N4CCCc5ccccc54)n3)CC2)c1,-45
11,Cn1c(=O)cc(SCC(=O)NCC2CCCO2)c2ccc(Cl)cc21 (stereo not shown),-7.37
12,Cc1ccc(Cn2c(SCCN3CCCCC3)nc3c2c(=O)n(C)c(=O)n3C)cc1,-75.4
13,C#CCNC(=O)C1=C[C@@H](c2ccc(Br)cc2)[C@H](CCCO)[C@@H](OCC)O1,-28.4
14,CS(=O)(=O)Nc1ccccc1C(=O)NCC1(N2CCCCC2)CCCCC1,-8.32
15,Cc1ccccc1C(N)c1ccncc1.Cl (stereo not shown),2.52
16,CCOc1ccccc1NC(=O)N1CCC(NC(=O)c2ccccc2C)CC1,-1.06
17,S=c1[nH]nc(-c2ccc(Cl)cc2)n1-c1cccnc1,23.5
18,CCOC(=O)C1CCN(S(=O)(=O)c2cccc(-c3cn4cccc(C)c4n3)c2)CC1,-21.3
19,Cc1cc(C)cc(NC(=O)CSc2ccc(-c3ccccn3)nn2)c1,8.61
20,Cc1ccc(S(=O)(=O)N/N=C/c2cn(C)nc2C)cc1,-2.68
21,CCCn1c(=O)c2c(nc3n2CCCN3Cc2ccccc2)n(C)c1=O,-34.3
22,COc1ccc(-c2[nH]nc3c2C(c2ccccc2OC(=O)N2CCOCC2)C(C#N)=C(N)O3)cc1 (stereo not shown),4.69

row,SMILES,"hERG current change (%, negative = inhibition) at 10uM [%]"
1,Nc1nonc1OCCN1CCN(c2ccc([N+](=O)[O-])c3cccnc23)CC1,-71.7
2,CCCN1CCN(CCCNC(=O)Cn2ncc3c4ccccc4n(C)c3c2=O)CC1,-56.6
3,Cn1c(=O)[nH]c(=O)c2c1nc(N(CCO)Cc1ccccc1)n2CCCc1ccccc1,-64.6
4,COc1ccc(NC(=O)COC(=O)c2ccc(NS(=O)(=O)/C=C/c3ccccc3)cc2)cc1,0.149
5,O=S(=O)(c1ccc(Cl)cc1)N1CCN(Cc2c[nH]c3ccccc23)CC1,-18.8
6,Cc1nonc1OCCNCCNc1ccc([N+](=O)[O-])cc1Cl,-49.7
7,CCOc1ccccc1N1CCN(C(=O)c2c(-c3ccccc3Cl)noc2C)CC1,2.42
8,O=C(Cc1ccc(Cl)cc1Cl)OCC(=O)N1CCN(C(=O)c2ccco2)CC1,-57.6
9,O=C(NCC1CCCO1)NC1(C(F)(F)F)Oc2ccccc2O1 (stereo not shown),1.63
10,CCCC[n+]1c(-c2ccc(Cl)cc2Cl)csc1Nc1ccccc1.[Cl-],-6.7
11,CN(C)C(=O)/C(=C\c1ccc(-c2cccc([N+](=O)[O-])c2)o1)NC(=O)c1ccccc1,-47.9
12,COc1ccc(OCC(=O)N2CCCC(N3CCN(c4ccccc4C)CC3)C2)cc1 (stereo not shown),-85.9
13,O=C(N/N=C\c1cn[nH]c1-c1ccccc1)c1cccnc1,-1.27
14,COc1ccc(NS(=O)(=O)c2ccc(C)c(C(=O)NC3CCN(Cc4ccccc4)CC3)c2)cc1,-51.1
15,COc1ccccc1/C=C/C(=O)NC1CC2CCC1C2 (stereo not shown),-3.53
16,Cc1cccc(-c2n[nH]c(=S)n2/N=C/c2ccco2)c1,2.87
17,CC(C)(CO)NCc1cccc(OCc2ccc(Cl)cc2)c1,-30.8
18,O/N=C/c1cn(-c2ccccc2)nc1-c1cccnc1,-31.6
19,CNC(=O)COC(=O)c1cccnc1SC,3.53
20,CN1CCN(c2ccc([N+](=O)[O-])cc2C(=O)c2ccccc2)CC1,-54.2
21,C/C(=C1\SC(N2CCOCC2)=NC1=O)c1ccc(C)cc1,-10.8
22,O=C(COC(=O)c1c[nH]c(=O)[nH]c1=O)NCc1ccccc1,-12.2

row,SMILES,"hERG current change (%, negative = inhibition) at 10uM [%]"
1,COc1cccc(CNc2nc(C(F)(F)F)nc3ccccc23)c1,0.0262
2,COc1ccccc1-n1c(O)c(C=NCc2ccccn2)c2ccccc2c1=O,-8.58
3,CCOC(=O)c1ccc(Nc2c(OCC)c(=O)c2=O)cc1,-15.4
4,O=C(NCc1ccccc1)c1ccc(CS(=O)(=O)Cc2ccccc2F)o1,-5.62
5,CCOc1ccccc1NC(=O)c1cc(SC)ccc1Cl,50.4
6,Brc1ccc(-c2nnc3c4ccccc4nc(N4CCOCC4)n23)cc1,-8.42
7,COc1ccc(NC(=O)CN2CCN(CC(=O)Nc3ccccc3Cl)CC2)c(OC)c1,-78
8,CCC(=O)N(CCC(c1ccccc1)c1ccco1)Cc1cccs1 (stereo not shown),-15.9
9,Cc1ccc(-n2cc(CNCCn3nc(C)cc3C)c(-c3ccc(F)cc3)n2)cc1,-50.8
10,CCCn1c(=N)c(S(=O)(=O)c2ccccc2)cc2c(=O)n3cccc(C)c3nc21,0.577
11,CCCC1Cc2c(sc(N)c2C#N)CO1 (stereo not shown),2.5
12,O=c1c(Oc2ccccc2F)coc2cc(OCc3cnn(-c4ccccc4)c3)ccc12,-55
13,Cc1cccc(NC(=S)N/N=C2\CC(C)(C)Oc3ccc(O)cc32)c1,8.34
14,CCOc1cc(/C=C\[N+](=O)[O-])ccc1OCC(=O)N1CCOCC1,-50.5
15,CN(C(=O)N1CCN(c2ccccn2)CC1)c1ccccc1,7.47
16,O=[N+]([O-])c1ccc(NCCCNS(=O)(=O)c2ccccc2)cc1,-64.7
17,O=C(Cc1ccccc1)Nc1cccc(S(=O)(=O)N2CCCCCC2)c1,-49.1
18,CCCCN(C(=O)c1cc(OC)c(OC)c(OC)c1)C1=CC2CCC(C1)N2C.Cl (stereo not shown),-20.2
19,Cc1ccccc1CNC(=O)/C=C\C(=O)O,3.23
